Reference: the supplement of paper PMC10849652
Targets with a hit are over-represented here; the source holds about 7,900 in all. About 0.6% of all pairs of compound and target were hits.

Columns and labels:
Assay in all cases: log2 fold change, soluble protein after heating vs DMSO (PISA); higher = thermal stabilisation; K562 cells, 10 uM, 30 min; active = over 0.2 and 3.5 SD of the protein, either way, in both replicates (recomputed)
[1] = compound: NCC(=O)Nc1ccc(-n2nc(C(F)(F)F)cc2-c2ccc3c(ccc4ccccc43)c2)cc1
In short: (§1)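 Aliquots of K562 cells (2×10^6 cells/mL) treated with 10 μM compound for 30 min were heated for 3 min over 48°C-58°C. After pooling and extraction in PBS with 0.5% NP-40 at 4°C, soluble protein from a 21,000xg, 90 min spin was quantified by TMTpro 16plex LC-MS/MS with channel sums equalised. Thermal stability is expressed against control samples, from duplicates, as a log2 fold change.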

citarinostat = compound: O=C(CCCCCCNC(=O)c1cnc(N(c2ccccc2)c2ccccc2Cl)nc1)NO [citarinostat]
In short: as §1

[2] = compound: c1cc(OCCN2CCCCC2)cc(-c2n[nH]c3ccc(-c4nnc[nH]4)cc23)c1
In short: as §1

entospletinib = compound: c1cn2cc(-c3ccc4cn[nH]c4c3)nc(Nc3ccc(N4CCOCC4)cc3)c2n1 [entospletinib]
In short: as §1

[3] = compound: NC(=O)c1cnc(N[C@@H]2CCCC[C@@H]2N)nc1Nc1cccc(-n2nccn2)c1
In short: as §1

[4] = compound: NC1(c2ccc(-c3nc4ccn5c(=O)[nH]nc5c4cc3-c3ccccc3)cc2)CCC1
In short: as §1

vorinostat = compound: O=C(CCCCCCC(=O)Nc1ccccc1)NO [vorinostat]
In short: as §1

silmitasertib = compound: O=C(O)c1ccc2c(c1)nc(Nc1cccc(Cl)c1)c1ccncc12 [silmitasertib]
In short: as §1

[5] = compound: O=C1NC(=O)C(c2cnc3ccccn23)=C1c1cn2c3c(cc(F)cc13)CN(C(=O)N1CCCCC1)CC2
In short: as §1

[6] = compound: NC(=O)Nc1cc(-c2cccc(F)c2)sc1C(=O)N[C@H]1CCCNC1
In short: as §1

entinostat = compound: Nc1ccccc1NC(=O)c1ccc(CNC(=O)OCc2cccnc2)cc1 [entinostat]
In short: as §1

Measured: log2 fold change

PDE4DIP (UniProt E9PS60)
inactive: [1] -0.172 | citarinostat 0.06 | [2] -0.051 | entospletinib -0.01

PHLDB1 isoform 2 (UniProt Q86UU1)
Chain of UniProt Q86UU1 (Q86UU1 whole entry, looked up): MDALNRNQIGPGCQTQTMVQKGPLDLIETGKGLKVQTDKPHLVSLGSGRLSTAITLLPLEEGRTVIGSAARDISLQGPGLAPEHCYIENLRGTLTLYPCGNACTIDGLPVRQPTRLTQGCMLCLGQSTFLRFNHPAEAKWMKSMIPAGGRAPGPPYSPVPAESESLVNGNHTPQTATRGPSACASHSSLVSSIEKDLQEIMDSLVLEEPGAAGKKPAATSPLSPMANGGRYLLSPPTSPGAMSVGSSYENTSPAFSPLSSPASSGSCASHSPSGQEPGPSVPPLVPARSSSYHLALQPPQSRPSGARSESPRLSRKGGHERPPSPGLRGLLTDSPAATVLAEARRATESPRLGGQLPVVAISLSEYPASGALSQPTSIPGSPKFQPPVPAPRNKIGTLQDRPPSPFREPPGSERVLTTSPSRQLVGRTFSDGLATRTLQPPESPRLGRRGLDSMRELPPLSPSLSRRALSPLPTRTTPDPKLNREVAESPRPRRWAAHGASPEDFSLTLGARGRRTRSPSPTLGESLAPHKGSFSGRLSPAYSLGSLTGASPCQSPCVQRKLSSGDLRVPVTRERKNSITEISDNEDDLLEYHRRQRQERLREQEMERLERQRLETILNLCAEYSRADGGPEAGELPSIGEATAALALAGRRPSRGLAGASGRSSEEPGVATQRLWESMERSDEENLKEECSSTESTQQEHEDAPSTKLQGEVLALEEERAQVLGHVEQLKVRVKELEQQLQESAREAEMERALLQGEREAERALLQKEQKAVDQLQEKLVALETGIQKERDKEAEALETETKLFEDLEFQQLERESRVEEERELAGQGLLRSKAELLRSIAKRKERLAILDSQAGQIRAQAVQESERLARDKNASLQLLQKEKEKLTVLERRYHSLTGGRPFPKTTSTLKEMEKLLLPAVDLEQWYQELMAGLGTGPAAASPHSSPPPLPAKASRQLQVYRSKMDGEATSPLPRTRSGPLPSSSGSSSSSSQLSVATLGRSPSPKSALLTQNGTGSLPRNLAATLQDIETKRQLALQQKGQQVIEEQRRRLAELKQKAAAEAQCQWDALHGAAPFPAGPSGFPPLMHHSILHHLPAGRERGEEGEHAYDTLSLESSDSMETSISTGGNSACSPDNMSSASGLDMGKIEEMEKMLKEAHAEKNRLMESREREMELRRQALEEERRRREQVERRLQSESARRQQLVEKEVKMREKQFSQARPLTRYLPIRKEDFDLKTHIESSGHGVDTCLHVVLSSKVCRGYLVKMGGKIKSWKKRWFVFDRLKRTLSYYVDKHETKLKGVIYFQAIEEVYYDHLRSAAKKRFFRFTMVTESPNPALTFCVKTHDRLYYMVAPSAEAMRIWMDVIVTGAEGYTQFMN
inactive: [3] 0.112 | [4] -0.057 | [1] -0.186 | vorinostat 0.229 | citarinostat -0.014 | silmitasertib 0.045 | [5] -0.178 | [2] -0.117 | entospletinib -0.005

PMS2CL (UniProt Q68D20)
Chain of UniProt Q68D20 (Q68D20 whole entry, looked up): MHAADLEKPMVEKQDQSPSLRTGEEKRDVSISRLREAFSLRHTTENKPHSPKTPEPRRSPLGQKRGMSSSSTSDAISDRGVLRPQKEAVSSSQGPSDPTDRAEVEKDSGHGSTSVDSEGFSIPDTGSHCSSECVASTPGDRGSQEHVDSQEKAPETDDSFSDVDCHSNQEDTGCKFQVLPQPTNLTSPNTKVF
inactive: [4] 0.185 | silmitasertib 0.095 | [5] 0.062

PSMC3 (UniProt E9PLG2)
inactive: [6] -0.62 | [4] -0.077 | [1] 0.117 | entinostat -0.438 | silmitasertib 0.097 | [5] -0.327

PSMA3 (UniProt G3V4X5)
inactive: [1] -0.055

PSMA3 (UniProt H0YJ03)
inactive: [3] -0.059 | [1] -0.048 | citarinostat 0.081 | [2] 0.143 | entospletinib -0.059

PIAS4 (UniProt Q8N2W9)
Chain of UniProt Q8N2W9 (Q8N2W9 whole entry, looked up): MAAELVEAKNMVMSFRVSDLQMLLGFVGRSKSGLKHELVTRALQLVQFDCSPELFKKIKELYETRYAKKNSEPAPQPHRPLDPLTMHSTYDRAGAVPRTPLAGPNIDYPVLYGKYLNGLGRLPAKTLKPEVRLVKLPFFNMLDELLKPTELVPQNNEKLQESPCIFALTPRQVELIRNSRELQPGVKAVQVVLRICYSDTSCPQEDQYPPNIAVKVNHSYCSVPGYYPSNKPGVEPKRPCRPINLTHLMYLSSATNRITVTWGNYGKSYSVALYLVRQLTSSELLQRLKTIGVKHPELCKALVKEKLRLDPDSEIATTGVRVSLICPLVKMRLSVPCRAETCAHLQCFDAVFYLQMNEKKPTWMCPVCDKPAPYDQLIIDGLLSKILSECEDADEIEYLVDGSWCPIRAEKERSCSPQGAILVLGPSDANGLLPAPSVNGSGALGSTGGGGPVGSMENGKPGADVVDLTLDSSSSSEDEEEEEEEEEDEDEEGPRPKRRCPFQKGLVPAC
inactive: [4] 0.094 | vorinostat -0.014 | silmitasertib -0.271 | [5] -0.404

PAN2 (UniProt Q504Q3)
Chain of UniProt Q504Q3 (Q504Q3 whole entry, looked up): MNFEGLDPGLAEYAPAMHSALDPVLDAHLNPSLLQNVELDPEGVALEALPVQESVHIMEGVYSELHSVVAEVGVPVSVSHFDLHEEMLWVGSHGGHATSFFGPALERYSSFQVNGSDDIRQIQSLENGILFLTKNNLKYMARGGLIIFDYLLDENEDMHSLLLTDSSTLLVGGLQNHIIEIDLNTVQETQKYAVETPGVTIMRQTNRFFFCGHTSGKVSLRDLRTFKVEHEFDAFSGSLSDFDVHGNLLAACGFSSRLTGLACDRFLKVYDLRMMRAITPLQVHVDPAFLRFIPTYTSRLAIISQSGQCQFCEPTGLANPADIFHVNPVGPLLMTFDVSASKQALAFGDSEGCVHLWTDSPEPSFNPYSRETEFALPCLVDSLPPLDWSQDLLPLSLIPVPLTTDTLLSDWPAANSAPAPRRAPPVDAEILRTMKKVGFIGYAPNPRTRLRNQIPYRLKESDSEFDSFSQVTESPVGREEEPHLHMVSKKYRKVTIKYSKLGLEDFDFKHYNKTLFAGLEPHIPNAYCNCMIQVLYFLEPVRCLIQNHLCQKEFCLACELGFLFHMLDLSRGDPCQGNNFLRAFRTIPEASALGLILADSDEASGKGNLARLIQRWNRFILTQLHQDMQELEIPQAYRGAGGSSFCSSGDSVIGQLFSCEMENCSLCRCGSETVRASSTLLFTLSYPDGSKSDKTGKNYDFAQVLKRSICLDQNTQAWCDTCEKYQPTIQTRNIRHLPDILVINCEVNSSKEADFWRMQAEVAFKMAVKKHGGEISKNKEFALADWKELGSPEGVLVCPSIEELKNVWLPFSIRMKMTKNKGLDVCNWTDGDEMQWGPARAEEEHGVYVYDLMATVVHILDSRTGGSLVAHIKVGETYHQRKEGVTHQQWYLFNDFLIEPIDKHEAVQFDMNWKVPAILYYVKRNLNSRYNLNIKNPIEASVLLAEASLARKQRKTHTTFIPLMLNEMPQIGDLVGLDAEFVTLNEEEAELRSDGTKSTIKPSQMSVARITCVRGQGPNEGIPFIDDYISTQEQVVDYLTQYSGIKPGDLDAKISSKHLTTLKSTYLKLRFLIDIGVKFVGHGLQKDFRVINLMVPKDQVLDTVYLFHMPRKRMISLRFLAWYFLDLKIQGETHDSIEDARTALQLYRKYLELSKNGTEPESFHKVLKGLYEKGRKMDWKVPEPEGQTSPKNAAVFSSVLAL
inactive: [1] -0.198 | citarinostat -0.127 | [2] 0.002 | entospletinib -0.151

PIK3CD (UniProt O00329)
inactive: [6] 0.086 | [3] 0.014 | [1] -0.047 | entinostat -0.008 | citarinostat -0.285 | [5] -0.092 | [2] 0.143 | entospletinib -0.206

POM121 (UniProt Q96HA1)
Chain of UniProt Q96HA1 (Q96HA1 whole entry, looked up): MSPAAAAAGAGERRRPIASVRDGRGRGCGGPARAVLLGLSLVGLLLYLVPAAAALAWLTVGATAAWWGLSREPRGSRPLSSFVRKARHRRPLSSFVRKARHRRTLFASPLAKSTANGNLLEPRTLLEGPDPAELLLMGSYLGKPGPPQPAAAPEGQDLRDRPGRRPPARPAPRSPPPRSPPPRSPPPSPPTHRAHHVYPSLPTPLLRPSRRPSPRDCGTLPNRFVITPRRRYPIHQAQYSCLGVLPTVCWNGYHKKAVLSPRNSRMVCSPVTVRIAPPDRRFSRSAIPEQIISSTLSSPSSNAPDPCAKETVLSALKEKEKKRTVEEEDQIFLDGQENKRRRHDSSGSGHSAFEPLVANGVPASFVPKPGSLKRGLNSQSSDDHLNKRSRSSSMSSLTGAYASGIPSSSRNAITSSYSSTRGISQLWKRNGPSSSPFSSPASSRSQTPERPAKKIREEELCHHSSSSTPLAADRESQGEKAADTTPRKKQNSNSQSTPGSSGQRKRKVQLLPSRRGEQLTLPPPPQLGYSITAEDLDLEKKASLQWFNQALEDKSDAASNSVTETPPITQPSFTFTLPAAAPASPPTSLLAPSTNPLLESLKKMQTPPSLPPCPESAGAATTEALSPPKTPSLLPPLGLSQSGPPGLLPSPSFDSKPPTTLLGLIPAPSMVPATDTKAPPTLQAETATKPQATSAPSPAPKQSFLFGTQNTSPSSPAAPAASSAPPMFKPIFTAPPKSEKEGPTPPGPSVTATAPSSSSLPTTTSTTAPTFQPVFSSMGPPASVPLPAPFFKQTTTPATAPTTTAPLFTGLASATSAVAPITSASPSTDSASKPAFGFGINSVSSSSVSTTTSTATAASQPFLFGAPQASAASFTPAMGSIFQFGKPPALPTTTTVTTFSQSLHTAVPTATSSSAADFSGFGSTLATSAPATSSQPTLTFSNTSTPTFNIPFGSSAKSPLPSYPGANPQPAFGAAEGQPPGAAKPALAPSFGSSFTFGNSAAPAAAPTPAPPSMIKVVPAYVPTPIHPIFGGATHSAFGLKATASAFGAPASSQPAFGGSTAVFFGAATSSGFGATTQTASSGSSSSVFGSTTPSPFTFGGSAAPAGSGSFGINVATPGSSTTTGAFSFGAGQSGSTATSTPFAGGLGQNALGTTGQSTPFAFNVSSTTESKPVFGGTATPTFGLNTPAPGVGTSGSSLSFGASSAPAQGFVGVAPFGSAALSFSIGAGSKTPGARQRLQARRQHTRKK
inactive: [6] -0.015 | [3] -0.199 | [1] -0.083 | entinostat 0.01 | vorinostat 0.055 | citarinostat 0.045 | [5] 0.05 | [2] -0.045 | entospletinib -0.051

PCID2 (UniProt Q5JVF3)
Chain of UniProt Q5JVF3 (Q5JVF3 whole entry, looked up): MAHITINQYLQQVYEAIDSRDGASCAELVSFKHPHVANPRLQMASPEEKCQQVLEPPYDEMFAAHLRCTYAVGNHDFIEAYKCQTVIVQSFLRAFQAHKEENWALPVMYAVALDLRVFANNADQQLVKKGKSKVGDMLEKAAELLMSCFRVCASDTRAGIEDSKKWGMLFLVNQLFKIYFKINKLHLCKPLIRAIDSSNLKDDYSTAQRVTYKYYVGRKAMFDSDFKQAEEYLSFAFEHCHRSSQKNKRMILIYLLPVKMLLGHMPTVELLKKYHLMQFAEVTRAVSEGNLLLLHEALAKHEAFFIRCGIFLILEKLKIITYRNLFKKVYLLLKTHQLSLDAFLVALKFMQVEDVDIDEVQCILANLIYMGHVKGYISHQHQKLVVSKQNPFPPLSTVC
inactive: [6] -0.019 | [4] -0.103 | [1] 0.06 | entinostat 0.12 | vorinostat 0.199 | citarinostat -0.004 | silmitasertib 0.038 | [5] -0.15 | [2] 0.062 | entospletinib 0.014

PSMC1 (UniProt G3V4X1)
inactive: vorinostat 0.168

POLR2E (UniProt P19388)
inactive: [3] 0 | [4] -0.021 | [1] -0.02 | vorinostat -0.115 | citarinostat -0.001 | silmitasertib 0.134 | [5] 0.117 | [2] -0.088 | entospletinib 0.032

PHRF1 (UniProt Q9P1Y6)
inactive: [4] 0.148 | silmitasertib 0.176

POLB (UniProt P06746)
inactive: [6] -0.103 | entinostat 0.107 | vorinostat -0.106 | citarinostat 0.189 | [5] 0.113 | [2] -0.026 | entospletinib -0.156
